# What was measured:
# [1] = target: T1, Aspartate--tRNA(Asp/Asn) ligase (Mycobacterium tuberculosis (strain ATCC 25618 / H37Rv)) (UniProt P9WFW3); assay: Assay for Asp RNA synthetase-1 from Mycobacterium tuberculosis; format: functional; design: scale not given: direction of the effect not stated beside the values; conditions: 30 µM; also: in the data most compounds retested in dose-response had high values
# T1 sequence (whole entry): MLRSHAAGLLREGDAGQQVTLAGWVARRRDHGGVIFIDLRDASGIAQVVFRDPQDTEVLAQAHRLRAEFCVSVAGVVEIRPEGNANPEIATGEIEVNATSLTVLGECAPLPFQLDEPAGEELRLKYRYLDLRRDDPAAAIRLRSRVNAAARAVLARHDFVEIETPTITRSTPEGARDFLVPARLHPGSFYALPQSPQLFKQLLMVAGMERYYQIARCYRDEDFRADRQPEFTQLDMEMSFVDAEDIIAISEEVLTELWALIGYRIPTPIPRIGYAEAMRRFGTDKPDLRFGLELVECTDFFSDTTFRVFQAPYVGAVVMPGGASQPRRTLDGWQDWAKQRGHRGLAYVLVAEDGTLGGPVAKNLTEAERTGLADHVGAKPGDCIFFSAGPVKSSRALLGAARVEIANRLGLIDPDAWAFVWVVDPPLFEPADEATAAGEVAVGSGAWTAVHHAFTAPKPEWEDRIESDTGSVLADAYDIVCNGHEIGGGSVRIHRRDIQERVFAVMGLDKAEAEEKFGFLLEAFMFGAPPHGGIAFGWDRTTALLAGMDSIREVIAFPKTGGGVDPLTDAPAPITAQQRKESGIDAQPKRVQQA
# [2] = target: Shiga toxin 2 (Escherichia coli O157:H7) (UniProt P09385+P09386); assay: E. coli 0.157:H7 Shiga Toxin SOP - stx2 screening assay; format: functional; design: scale not given: direction of the effect not stated beside the values; conditions: 30 µM
SMILES,Percent Effect [1] [%],Percent Effect [2] [%]
CC(C)Cc1noc(CN2CCC(NC(=O)c3cccs3)CC2)n1,1.37,-32.8
O=C(CN1CCCCC1Cn1cccn1)NC1CCN(C2CC2)CC1 (configuration not stated),1.64,4.12
O=C([C@H]1C[C@H]2OCC[C@H]2N(C(=O)c2ccncc2)C1)N1CCCCO1,-3.79,-6.05
COc1ccc(-c2nc(CN3CC(n4cc(C)cn4)C3)no2)cc1,6.9,-20.1
c1nc2n(n1)CC(NCc1csc(-c3ccsc3)n1)CC2 (configuration not stated),-1.92,-23.2
CCc1nc(C2CCCN2CC(=O)Nc2c(C)n[nH]c2C)no1 (configuration not stated),-2.31,2.91
COc1cccc2c1OCC(CNC(=O)CNC(N)=O)C2 (configuration not stated),4.22,11.9
COc1ccc(CNC(=O)N2CCC(Cc3cnn(C)c3)C2)cc1C (configuration not stated),-2.9,18
CNc1nc2c(c(C(=O)N3CCCC3)n1)CN(Cc1nccn1C)CC2,1.96,-4.2
CCC(=O)N1CCC(c2nnc(Cn3cncn3)n2C2CC2)CC1,-3.04,-2.15
Cn1ccnc1CNC(=O)N1CCCC(Cc2nccn2C)C1 (configuration not stated),0.605,-13.5
COCc1cc(O)nc(C2CCCN(Cc3cc(OC)ccc3F)C2)n1 (configuration not stated),1.71,17.7
COc1ccc(C2CCCN2C(=O)c2cc3c([nH]c2=O)CCC3)cc1 (configuration not stated),3.11,-10
Cc1ccc(CN2CCCC3(COCCN(Cc4c[nH]nn4)C3)C2)o1 (configuration not stated),4.69,-4.03
COCC(=O)N1CCC(c2nc3ccc(N4CCCC4)cn3n2)CC1,-0.957,-26.9
COCC(=O)N1CCC(c2nccn2CC2CC2)CC1,-0.435,-12.6
CN1CC(=O)N(c2ccsc2)CC12CCN(C(=O)c1ccccc1)C2 (configuration not stated),2.85,-3.66
Cc1cc(C)n(CC2CCCN2C(=O)c2cc[nH]n2)n1 (configuration not stated),-3.22,-26.2
CNc1cc2c(nn1)CCN(C(=O)c1cc(F)cc(F)c1)C2,-0.49,12.4
Cn1cc(CN2CCCN(C(=O)c3ccc4c(c3)COC4)CC2)cn1,-0.281,30.1
CCc1nc(C2CCCN2Cc2nc(CCOC)no2)no1 (configuration not stated),5.05,-11.9
O=C(c1cc[nH]n1)N1CCCC(c2cccc(-n3ccnc3)n2)C1 (configuration not stated),-2.72,9.34
CC(=O)N1CCN(C(=O)CN2CCc3c(ncn3C3CC3)C2)CC1,1.82,-27.5

SMILES,Percent Effect [1] [%],Percent Effect [2] [%]
c1cncc(OCc2nnn3c2CN(Cc2ccsc2)CCC3)c1,-0.204,-23
CCCOc1ccc(CNC(=O)N2CCC(C(N)=O)C2)cc1 (configuration not stated),0.4,-0.133
CC(C)(C)c1n[nH]cc1CN1CCc2nc3ccsc3c(=O)n2CC1,-0.849,12.6
Cc1ccc(N2CC3(COCCN(Cc4cccnc4)C3)OCC2=O)s1 (configuration not stated),10.1,-4.57
Cc1csc(N2CCN(C(=O)CCC(=O)c3ccc(C)s3)CC2)n1,-2.27,8.56
CCc1ccsc1C(=O)N1CCN(CC(O)CC)CC1 (configuration not stated),1.06,-26.4
Cc1ncc(C)c(N2CCCC(CO)(Cc3cccc(Cl)c3)C2)n1 (configuration not stated),2.71,-21.4
CC(C)c1noc(C(C)N2CCN(Cc3ccsc3)CC2)n1 (configuration not stated),-3.93,27.9
Cc1cc(C)cc(NS(=O)(=O)c2cc3c(c(C(=O)O)c2)OCCO3)c1,3.19,-24.3
Cc1cncc(C2CCCN(C(=O)c3c[nH]c(=O)[nH]c3=O)C2)n1 (configuration not stated),3.87,26.6
c1ccc(-n2ccnc2)c(CNCC2CNc3ccnn3C2)c1 (configuration not stated),-5.71,-13.1
O=C(NC1CC1)N1CCc2ncnc(-c3ccncc3)c2CC1,5.15,-28.2
CCN(CC(=O)NC)S(=O)(=O)N1CCCCCC1,1.14,6.63
O=C(NCc1cccnc1)C1CC(=O)N(CC2CC2)C1 (configuration not stated),-3.29,-8.28
O=S(=O)(C1CC1)N1CCO[C@H]2[C@H](OCCN3CCCC3)CC[C@@H]21,2.59,-32.7
Cc1ccc(C(=O)N2CCSCC2)cc1NC(=O)Cn1cncn1,-1,-22.8
CCc1nc(CN(C)CC(c2cccs2)N2CCOCC2)no1 (configuration not stated),-4.22,-5.08
CC(=O)Nc1nc(C(=O)N2CCCC2c2ccccc2C)cs1 (configuration not stated),-0.698,1.85
COc1c(CNCc2cccc(Cn3ccnc3)c2)c(C)nn1C,7.35,14.4
Cc1csc(C2CCCN(C(=O)c3cc(Cl)c[nH]3)C2)n1 (configuration not stated),-3.61,29.7
O=c1[nH]c2c(c(=O)n1C1CCCCC1)CCC2NCCc1ccccc1 (configuration not stated),-2.9,3.31
Cc1ccc(NC2CCN(C(=O)CC3CCCO3)CC2)nn1 (configuration not stated),-2.07,4.7
CCn1ccnc1CN1CCOC(CNc2cccnn2)C1 (configuration not stated),-0.152,-18.9
